# High-throughput results: PubChem, National Center for Advancing Translational Sciences (NCATS)
# A selection: hits, their analogues and other compounds. The true share with any hit is near 2.1%.
# TDP43 rescue = TDP-43 toxicity inhibition in yeast | 1.8% of 410,000 active | Potency, µM (titrated, usually from 46.1 µM), without a hit: at the top dose growth rescue (activation), actives largely listed as activators | TDP-43 expressing yeast growth rescue, BacTiter-Glo, 24 h | AID 652104; further: % of control where 0% means no effect; nearly all actives have a fitted effect of over 50% in size
#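 Luminescence from BacTiter-Glo reports growth of TDP-43-expressing yeast after 24 hr at 30 deg C with compound. Cells were raffinose-pregrown to mid-log, then seeded in galactose medium at OD600=0.02.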
# Abeta yeast res = restores growth of yeast expressing A-beta42 peptide | yeast expressing A-beta42, growth rescue, OD600, 48 h; response scale: 0% DMSO, 100% iron-clioquinol control | Potency, µM (series often up to 46.1 µM), hits mostly activators | 0.063% of 410,000 active; further: nearly all actives have a fitted effect of over 55% in size
#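 Yeast A-beta toxicity model in growth medium with pinned compounds, 48 h at 30 C; growth read as absorbance at 600 nm. Normalized to FeCl3/clioquinol equimolar mix (positive) and DMSO (negative).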
# aSyn yeast inh = inhibitors of alpha-synuclein toxicity in yeast; Yeast expressing alpha-synuclein, growth rescue, BacTiter-Glo, 24 h; Potency, µM (doses to about 46.1 µM), without a hit: at the highest dose growth rescue (activation), hits mostly activators; 0.14% of 370,000 active; further: % of control where 0% means no effect; nearly all actives have a fitted effect of over 65% in size
#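 Rescue of yeast growth: cells expressing toxic alpha-synuclein, induced in galactose at OD600 0.02, incubated with compound 24 h at 30 C. ATP luminescence quantified growth; inhibitors of toxicity appear as activators.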
# FUS suppressor = suppressors of FUS proteinopathy in yeast; S. cerevisiae FUS-expressing, growth rescue, OD600, 24 h; Potency, µM (doses to about 76.6 µM), hits mostly activators; 0.24% of 390,000 active; AID 1347120;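 further: plate controls were DMSO vehicle for no effect and reference control for full effect; nearly all actives have a fitted effect of over 55% in size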
#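 Read-out: OD at 600 nm after 24hr at 30C, reporting rescue of FUS-induced yeast toxicity. Cells at OD 0.005 in galactose (2%) minimal medium; compounds tested in a dilution series; CP55940 titration from 92uM final as control.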
# The depositor's hits bear a star; i = inactive; ? = inconclusive; / = not tested or not shown; [ ] = another dose, or the depositor's remark. The call rests on the fitted dose curve; in most records, active means well fitted curve in the direction sought with a large enough effect; inconclusive means small, poorly fitted or top-dose-only effect, or another doubt; inactive means no such curve, though single readings can be large; an effect the other way counts as inactive or inconclusive. Potency means the concentration at half of the fitted maximal effect.
SMILES,TDP43 rescue,Abeta yeast res,aSyn yeast inh,FUS suppressor
Cc1cc(C)cc(Cn2c3ccc(NC(=S)NC4CCCCC4)cc3c(=O)n2C)c1,17.1%,i,-8.8%,28.2µM*
CCc1ccc(NC(=O)CSc2nccn2-c2ccc(OC)cc2)cc1,?,i,/,?
CCCCN(C)C(=O)c1cc2cc3ccc(OC)cc3nc2o1,15.8µM*,i,2.2%,i
Cc1c(C)n(C)c2ccc(C(=O)N3CCN(c4ccccc4)CC3)cc12,15.8µM*,i,6.9%,i
COc1cc(C(O)c2nc(-c3ccc(N(C)C)cc3)cs2)ccc1F (centres undefined),2.8%,i,5.1%,i
COC(=O)C1=C(C(=O)OC)SC(=C2C(=S)C(C)(C)N(C(=O)C(C)C)c3ccccc32)S1,3.16µM*,i,?,i
CN(C)c1ccc(/C=N\Nc2ccc([N+](=O)[O-])cc2[N+](=O)[O-])cc1Br,/,/,-2.8%,/
COc1ccc(CCNc2cc(C)nc3c(-c4ccc(Cl)cc4)cnn23)cc1OC,17.8µM*,i,12.3%,?
NS(=O)(=O)c1cc(C(=O)N2CCNC(=O)C2)ccc1Cl,-5.7%,i,-1.9%,i
CN(C)c1ccc(CNC(=O)CN2CCSc3ccc(S(=O)(=O)N(C)C)cc32)cc1,25.2%,i,-3.6%,i
CCOC(=O)C1CCN(C(c2cccnc2)c2c(NC(=O)c3ccco3)sc(C)c2C)CC1 (centres undefined),14.1µM*,i,9.5%,/
CC(C)c1ccc(CC(=O)N2CCC2(C)C(=O)Nc2cnc3ccccc3c2)cc1 (centres undefined),?,i,5.6%,i
Nc1cccc2nsnc12,-29.4%,i,-2.9%,i
O=C(NCCc1csc(-c2cccc(F)c2)n1)c1ccccc1C(F)(F)F,17.8µM*,i,/,i
COc1cccc(-c2nnc(-c3ccco3)o2)c1,15.8µM*,i,-11.6%,i
COc1ccc(-c2csc(C(O)c3ccc(F)c(F)c3)n2)cc1 (centres undefined),?,i,11.2µM*,i
O=S(=O)(Nc1cccc(C(F)(F)F)c1)c1ccc(-c2cnc(C3CC3)o2)cc1,25.1µM*,i,/,i
O=C(O)Cc1ccc(NC(=S)Nc2ccc(Br)cc2Cl)cc1,35.5µM*,i,12.4%,i
COc1cccc2sc(NC(=O)c3ccc4c(c3)OCCO4)nc12,29.6%,i,/,i
COc1ccc(C(C)(NC(C)=O)c2nc(/C=C/c3ccccc3)cs2)cc1 (centres undefined),24.1%,i,-17.7%,?
CCc1ccccc1NC(=O)N1CCOc2ccccc21,?,i,/,i
CC(C)c1ccc(NC(=O)COc2ccccc2)cc1,10µM*,i,-6.6%,i
O=C(N[C@H](Cc1ccc(Cl)cc1)C(=O)O)OCC1c2ccccc2-c2ccccc21,-14.1%,i,0.5%,i
COC(=O)[C@]1(CC(C)C)N[C@H](c2ccc(-c3ccc(F)cc3)c(OC)c2)[C@@H]2C(=O)N(C)C(=O)[C@@H]21,29.7%,i,-7.1%,28.2µM*
CCC(C)c1ccc(NC(=S)N2CCN(S(C)(=O)=O)CC2)cc1 (centres undefined),8.3%,i,2.0%,i
SMILES,TDP43 rescue,Abeta yeast res,aSyn yeast inh,FUS suppressor
C=CCn1c(COc2ccccc2)nc2ccccc21,-10.8%[1.82 µM],20µM*,13.6%,i
COc1cccc(C(c2sc3nc(-c4ccco4)nn3c2O)N2CCN(c3ccccc3F)CC2)c1 (centres undefined),11.2µM*,i,/,8.91µM*
O=C(CCCc1ccccc1)Nc1ccccc1[N+](=O)[O-],11.2µM*,i,23.2%,i
COC(=O)CC(=O)CSc1nc2c(cc1C#N)CCC2,-4.5%,i,0.7%,i
CC(C)N1CCN(Cc2cc3ccccc3[nH]2)CC1CCO (centres undefined),18.0%,i,-1.1%,i
CC(NC(=O)OC(C)(C)C)C(=O)Oc1cc2oc(=O)cc(-c3ccccc3)c2cc1Cl (centres undefined),4.47µM*,i,16.7%,/
O=C(NCC(c1cccnc1)N1CCN(c2ccccc2F)CC1)C(=O)Nc1ccc(F)cc1F (centres undefined),23.0%,i,/,i
O=C(NCCc1csc(-c2cccc(F)c2)n1)c1ccc(Br)o1,31.6µM*,i,/,i
c1ccc(-c2cc3nc(NCc4ccc5c(c4)OCO5)ccn3n2)cc1,14.1µM*,?,13.9%,?
Cc1ccc(-c2ccnc3cc(C)nn23)cc1,20µM*,i,7.7%,i
O=C1[C@@H](C2CC2)[C@@H]2c3ccccc3C=NN2[C@@H]2c3ccccc3C=NN12,/,/,/,i
CCC(=O)c1cn([C@@H](CCC(OC)OC)CC(=O)OC(C)(C)C)cc1CC,10.0%,i,0.3%,i
COc1cc(C(O)c2nc(-c3cc(F)cc(F)c3)cs2)ccc1F (centres undefined),35.5µM*,?,?,i
Cc1ccc(OCc2nc3ccccc3n2C(C(=O)Nc2c(C)cccc2C)C2CC2)cc1 (centres undefined),-16.8%,i,-0.8%,8.91µM*
Cc1cc(Br)cn2c(Cc3ccccc3)c(-c3ccco3)nc12,11.2µM*,i,1.0%,i
Nc1nc(Nc2ccccc2)nc(C(F)(F)F)n1,-1.4%[1.82 µM],i,-23.6%,i
O=C(COC(=O)C1(c2ccccc2F)CCCC1)NCc1ccc2c(c1)OCO2,15.8µM*,i,18.6%,/
COc1ccccc1/C=C1\SC(N2CCC(C)CC2)=NC1=O,12.6µM*,i,16.9%,i
O=C(NCc1cccc(Cl)c1)c1cc(COc2ccc3ncccc3c2)on1,14.1µM*,i,-10.9%,i
COc1ccc(S(=O)(=O)Nc2ccc3c(c2)C(=O)N([C@H](C)CO)C[C@H](C)[C@@H](CN(C)S(=O)(=O)c2ccc(F)cc2)O3)cc1,26.8%,i,-1.5%,?
CCOc1cc(C=NN=C2c3ccccc3-c3ccccc32)ccc1O,14.1µM*,i,22.1%,/
CCCCCN(C(=O)CCC(=O)OC(C)C(=O)c1ccc(Cl)cc1)c1c(N)n(CCCC)c(=O)[nH]c1=O (centres undefined),-3.6%,i,1.5%,31.6µM*
Cc1ccc(NC(=O)c2cccs2)cc1,-22.7%,i,-27.5%,28.2µM*
N#CN(Cc1ccccc1)Cc1ccccc1,6.1%,i,5.8%,i
Cc1ccc(-n2c(SCc3nc(-c4ccc(Cl)cc4)no3)nnc2-c2ccncc2)cc1,35.5µM*,i,/,?
CCOc1ccc(N=Nc2ccc(O)c3ncccc23)cc1,?,?,12.6µM*,i
Cc1onc(-c2c(F)cccc2Cl)c1C(=O)OCC(=O)N(C)c1ccccc1,-3.7%,i,9.8%,i
O=C(NCC1CCCO1)c1ccccc1NS(=O)(=O)c1cc([N+](=O)[O-])ccc1Cl (centres undefined),-18.3%,i,22.4µM*,/
